Laboratory results published in the supplement of paper PMC11732987, “Enantioselective OTUD7B fragment discovery through chemoproteomics screening and high-throughput optimisation” (Communications Chemistry, 2025).

Assays:
Assay in all cases: log2 ratio of Biotin-Ahx-Ub-VS probe labelling (fragment/DMSO); higher = less target engagement (more negative = stronger competition), active = hit call of the paper (q ≤ 0.05, log2 ratio ≤ -1)
Settings in all cases: compound concentration: 200 uM; treatment time: 3 h
[1] = biological target: T1, USP19 (UniProt O94966)
T1 sequence (whole entry): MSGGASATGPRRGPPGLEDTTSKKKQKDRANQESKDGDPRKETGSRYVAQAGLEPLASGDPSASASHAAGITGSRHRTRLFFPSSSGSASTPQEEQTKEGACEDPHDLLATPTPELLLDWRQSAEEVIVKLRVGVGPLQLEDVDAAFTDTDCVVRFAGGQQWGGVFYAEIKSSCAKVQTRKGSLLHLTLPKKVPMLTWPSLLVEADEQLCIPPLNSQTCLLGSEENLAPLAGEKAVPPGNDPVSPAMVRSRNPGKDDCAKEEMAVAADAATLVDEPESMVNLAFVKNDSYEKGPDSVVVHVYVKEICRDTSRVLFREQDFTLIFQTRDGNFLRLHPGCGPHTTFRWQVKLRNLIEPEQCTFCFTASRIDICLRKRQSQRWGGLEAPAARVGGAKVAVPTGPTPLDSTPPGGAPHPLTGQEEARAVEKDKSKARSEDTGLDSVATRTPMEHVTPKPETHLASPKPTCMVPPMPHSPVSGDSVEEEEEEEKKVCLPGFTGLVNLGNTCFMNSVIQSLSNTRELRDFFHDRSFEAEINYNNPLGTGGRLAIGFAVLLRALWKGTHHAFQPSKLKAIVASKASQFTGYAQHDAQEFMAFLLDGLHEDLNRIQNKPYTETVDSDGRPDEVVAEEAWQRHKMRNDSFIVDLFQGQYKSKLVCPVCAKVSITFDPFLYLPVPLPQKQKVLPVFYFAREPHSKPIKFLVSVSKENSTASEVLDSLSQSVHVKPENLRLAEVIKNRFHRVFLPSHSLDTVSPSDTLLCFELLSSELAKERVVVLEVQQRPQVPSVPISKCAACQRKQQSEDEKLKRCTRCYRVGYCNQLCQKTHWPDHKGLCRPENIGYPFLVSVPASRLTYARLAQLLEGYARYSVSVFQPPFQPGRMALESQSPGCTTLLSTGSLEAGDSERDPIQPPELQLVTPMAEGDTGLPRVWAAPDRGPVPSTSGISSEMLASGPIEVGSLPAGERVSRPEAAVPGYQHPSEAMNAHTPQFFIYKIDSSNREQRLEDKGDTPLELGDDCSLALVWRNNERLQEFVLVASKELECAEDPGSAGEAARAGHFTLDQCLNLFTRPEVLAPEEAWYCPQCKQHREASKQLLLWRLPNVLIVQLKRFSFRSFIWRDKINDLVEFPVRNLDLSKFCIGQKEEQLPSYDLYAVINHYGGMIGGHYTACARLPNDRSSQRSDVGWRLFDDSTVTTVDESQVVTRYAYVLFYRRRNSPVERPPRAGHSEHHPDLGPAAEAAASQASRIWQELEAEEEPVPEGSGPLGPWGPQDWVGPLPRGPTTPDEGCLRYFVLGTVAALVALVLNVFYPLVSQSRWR
Summary of the method: (§1)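 Average log2 ratios of fragment over vehicle were obtained by unpaired t-test from global-median-normalised Spectronaut label-free quantities. Proteins with ≥2 unique peptides were included. HEK293T lysate (495 µg per sample) was treated in triplicate with fragment at 200 µM or vehicle for 3 h, then with Biotin-Ahx-Ub-VS at 0.5 µM final for 1 h, and labelled DUBs were NeutrAvidin-enriched and run by diaPASEF LC-MS/MS.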

[2] = biological target: T2, USP22 (UniProt Q9UPT9)
T2 sequence (whole entry): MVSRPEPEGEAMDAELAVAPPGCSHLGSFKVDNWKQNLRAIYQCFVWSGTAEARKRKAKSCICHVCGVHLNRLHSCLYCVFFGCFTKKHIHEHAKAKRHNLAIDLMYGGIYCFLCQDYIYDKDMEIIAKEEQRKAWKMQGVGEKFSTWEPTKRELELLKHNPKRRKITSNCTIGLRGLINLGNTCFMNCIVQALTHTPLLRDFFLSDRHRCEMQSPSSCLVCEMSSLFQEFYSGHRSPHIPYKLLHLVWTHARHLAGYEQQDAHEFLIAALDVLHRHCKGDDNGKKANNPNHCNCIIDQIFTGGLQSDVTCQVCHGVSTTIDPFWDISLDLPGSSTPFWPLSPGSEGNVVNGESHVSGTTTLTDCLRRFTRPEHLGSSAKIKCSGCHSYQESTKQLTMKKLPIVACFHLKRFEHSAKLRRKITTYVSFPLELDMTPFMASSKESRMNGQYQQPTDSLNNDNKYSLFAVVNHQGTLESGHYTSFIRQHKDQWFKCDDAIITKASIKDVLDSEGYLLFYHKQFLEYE
Summary of the method: as §1

[3] = biological target: USP24 (UniProt Q9UPU5)
Summary of the method: as §1

[4] = biological target: T3, USP25 (UniProt Q9UHP3)
T3 sequence (whole entry): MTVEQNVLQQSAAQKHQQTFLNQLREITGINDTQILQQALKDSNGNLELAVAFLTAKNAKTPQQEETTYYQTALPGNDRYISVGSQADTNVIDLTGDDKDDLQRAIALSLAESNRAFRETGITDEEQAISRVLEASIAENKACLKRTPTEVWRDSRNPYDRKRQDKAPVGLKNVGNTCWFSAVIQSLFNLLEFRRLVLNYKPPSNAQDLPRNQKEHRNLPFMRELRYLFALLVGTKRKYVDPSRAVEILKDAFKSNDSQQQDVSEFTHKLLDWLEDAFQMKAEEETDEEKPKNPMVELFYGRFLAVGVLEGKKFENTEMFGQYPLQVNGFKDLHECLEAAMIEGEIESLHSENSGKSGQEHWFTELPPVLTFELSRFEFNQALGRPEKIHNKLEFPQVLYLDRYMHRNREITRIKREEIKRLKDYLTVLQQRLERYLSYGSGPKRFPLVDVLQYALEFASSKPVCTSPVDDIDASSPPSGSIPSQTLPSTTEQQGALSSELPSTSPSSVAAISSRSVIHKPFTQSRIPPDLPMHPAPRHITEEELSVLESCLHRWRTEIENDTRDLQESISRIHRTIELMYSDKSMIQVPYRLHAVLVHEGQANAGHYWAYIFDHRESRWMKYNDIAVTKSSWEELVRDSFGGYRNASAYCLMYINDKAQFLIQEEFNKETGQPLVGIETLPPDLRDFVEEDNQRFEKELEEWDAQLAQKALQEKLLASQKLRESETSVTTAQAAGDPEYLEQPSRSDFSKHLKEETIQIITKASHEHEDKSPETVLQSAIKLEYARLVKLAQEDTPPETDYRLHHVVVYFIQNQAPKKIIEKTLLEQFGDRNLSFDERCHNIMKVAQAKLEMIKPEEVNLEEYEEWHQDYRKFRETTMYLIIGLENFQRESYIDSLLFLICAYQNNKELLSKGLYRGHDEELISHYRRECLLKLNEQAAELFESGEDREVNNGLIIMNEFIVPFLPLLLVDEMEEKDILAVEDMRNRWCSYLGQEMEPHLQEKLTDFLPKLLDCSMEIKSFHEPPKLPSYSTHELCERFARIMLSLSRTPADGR
Summary of the method: as §1

[5] = biological target: T4, USP28 (UniProt Q96RU2)
T4 sequence (whole entry): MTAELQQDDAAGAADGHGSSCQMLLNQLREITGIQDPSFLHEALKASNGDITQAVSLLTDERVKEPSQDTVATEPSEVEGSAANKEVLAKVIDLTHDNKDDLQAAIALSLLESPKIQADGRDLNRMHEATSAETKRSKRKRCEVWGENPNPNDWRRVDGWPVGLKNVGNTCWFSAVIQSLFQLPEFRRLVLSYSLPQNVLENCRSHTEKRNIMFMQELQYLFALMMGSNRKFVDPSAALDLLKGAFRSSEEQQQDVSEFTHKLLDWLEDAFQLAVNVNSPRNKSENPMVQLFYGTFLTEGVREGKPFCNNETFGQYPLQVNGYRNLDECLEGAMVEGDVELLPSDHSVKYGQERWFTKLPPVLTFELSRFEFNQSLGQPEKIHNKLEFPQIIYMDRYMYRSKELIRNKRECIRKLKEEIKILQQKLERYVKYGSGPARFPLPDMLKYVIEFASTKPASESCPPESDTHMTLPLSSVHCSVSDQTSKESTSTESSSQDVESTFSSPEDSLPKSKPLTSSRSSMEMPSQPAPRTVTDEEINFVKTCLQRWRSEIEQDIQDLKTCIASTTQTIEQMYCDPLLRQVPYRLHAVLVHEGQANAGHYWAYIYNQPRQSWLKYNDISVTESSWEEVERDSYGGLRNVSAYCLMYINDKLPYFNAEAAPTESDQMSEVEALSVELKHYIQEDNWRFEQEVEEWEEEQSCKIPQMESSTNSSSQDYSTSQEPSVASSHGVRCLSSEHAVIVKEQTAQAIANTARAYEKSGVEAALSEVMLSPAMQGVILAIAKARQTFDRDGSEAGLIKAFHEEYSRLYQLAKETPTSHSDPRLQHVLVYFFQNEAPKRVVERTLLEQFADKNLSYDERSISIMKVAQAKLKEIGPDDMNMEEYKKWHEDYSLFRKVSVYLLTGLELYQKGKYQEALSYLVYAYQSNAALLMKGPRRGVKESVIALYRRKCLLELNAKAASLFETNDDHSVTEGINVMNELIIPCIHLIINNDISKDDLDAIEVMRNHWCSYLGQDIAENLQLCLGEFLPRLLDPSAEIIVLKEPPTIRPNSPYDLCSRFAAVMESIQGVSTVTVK
Summary of the method: as §1

Measured: log2 ratio of Biotin-Ahx-Ub-VS probe labelling

Chain of USP24 (Q9UPU5 whole entry): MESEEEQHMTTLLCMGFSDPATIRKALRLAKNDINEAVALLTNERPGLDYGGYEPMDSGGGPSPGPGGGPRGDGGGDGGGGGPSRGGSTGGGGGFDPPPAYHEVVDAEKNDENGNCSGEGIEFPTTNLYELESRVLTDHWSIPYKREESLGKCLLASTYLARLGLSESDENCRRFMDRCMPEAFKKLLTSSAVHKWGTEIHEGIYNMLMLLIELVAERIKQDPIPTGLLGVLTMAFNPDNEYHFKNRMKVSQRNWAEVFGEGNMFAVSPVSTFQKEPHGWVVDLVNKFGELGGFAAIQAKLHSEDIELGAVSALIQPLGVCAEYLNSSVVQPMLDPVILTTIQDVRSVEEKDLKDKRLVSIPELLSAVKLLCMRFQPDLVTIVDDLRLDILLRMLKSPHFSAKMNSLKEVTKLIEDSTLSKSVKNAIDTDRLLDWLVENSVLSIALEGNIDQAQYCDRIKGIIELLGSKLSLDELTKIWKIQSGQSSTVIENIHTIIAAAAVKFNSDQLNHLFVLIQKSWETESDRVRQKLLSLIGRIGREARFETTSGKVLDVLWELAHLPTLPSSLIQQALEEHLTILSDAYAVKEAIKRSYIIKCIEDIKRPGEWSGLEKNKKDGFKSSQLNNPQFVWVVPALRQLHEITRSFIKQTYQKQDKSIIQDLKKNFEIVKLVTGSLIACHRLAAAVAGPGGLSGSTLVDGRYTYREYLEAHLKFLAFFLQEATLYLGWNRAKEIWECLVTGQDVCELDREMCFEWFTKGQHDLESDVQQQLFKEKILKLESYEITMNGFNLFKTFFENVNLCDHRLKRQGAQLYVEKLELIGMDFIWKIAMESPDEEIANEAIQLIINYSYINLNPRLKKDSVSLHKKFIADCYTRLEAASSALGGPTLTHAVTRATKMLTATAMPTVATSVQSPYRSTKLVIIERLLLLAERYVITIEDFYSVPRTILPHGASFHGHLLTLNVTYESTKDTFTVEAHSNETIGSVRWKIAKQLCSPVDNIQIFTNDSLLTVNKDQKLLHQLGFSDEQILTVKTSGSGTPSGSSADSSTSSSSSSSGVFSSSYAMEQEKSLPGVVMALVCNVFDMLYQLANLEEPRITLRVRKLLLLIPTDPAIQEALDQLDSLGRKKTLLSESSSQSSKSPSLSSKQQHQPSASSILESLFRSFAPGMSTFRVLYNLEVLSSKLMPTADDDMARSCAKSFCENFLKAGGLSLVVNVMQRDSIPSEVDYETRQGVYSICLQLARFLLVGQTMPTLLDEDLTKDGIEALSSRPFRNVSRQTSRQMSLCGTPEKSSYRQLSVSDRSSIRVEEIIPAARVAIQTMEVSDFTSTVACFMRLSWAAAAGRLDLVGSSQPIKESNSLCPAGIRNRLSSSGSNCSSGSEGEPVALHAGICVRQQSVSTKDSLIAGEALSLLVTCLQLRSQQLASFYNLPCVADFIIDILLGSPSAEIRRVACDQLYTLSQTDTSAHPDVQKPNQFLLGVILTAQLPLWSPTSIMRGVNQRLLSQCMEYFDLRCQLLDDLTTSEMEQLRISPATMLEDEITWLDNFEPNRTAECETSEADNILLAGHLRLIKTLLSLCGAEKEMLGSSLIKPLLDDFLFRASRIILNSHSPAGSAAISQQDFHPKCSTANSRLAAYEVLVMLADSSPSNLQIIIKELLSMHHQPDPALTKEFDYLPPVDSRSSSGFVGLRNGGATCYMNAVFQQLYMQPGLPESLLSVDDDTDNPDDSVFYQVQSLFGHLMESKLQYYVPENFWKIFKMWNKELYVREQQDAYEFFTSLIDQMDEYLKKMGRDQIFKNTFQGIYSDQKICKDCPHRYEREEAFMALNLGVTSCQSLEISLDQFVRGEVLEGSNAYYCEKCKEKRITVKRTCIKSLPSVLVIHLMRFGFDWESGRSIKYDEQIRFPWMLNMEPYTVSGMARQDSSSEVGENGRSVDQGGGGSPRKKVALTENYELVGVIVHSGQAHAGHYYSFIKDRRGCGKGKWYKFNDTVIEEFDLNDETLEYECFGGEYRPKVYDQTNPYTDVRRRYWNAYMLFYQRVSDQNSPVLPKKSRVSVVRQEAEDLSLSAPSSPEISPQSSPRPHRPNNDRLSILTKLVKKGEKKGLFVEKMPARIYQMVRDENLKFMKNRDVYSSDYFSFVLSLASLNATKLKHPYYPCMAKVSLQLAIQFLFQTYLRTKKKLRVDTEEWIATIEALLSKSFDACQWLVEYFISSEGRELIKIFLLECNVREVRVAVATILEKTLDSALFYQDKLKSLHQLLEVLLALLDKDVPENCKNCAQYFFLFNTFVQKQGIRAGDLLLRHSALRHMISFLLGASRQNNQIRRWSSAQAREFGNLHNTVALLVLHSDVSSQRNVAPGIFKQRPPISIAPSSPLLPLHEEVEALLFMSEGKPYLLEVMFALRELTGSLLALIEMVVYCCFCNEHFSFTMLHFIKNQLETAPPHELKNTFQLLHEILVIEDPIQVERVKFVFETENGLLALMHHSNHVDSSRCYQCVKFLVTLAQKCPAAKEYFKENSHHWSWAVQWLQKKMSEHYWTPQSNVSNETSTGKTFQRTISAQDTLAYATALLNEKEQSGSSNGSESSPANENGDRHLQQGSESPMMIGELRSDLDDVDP

Cc1ccc(CC(CO)CNC(=O)CCl)cc1 (stereo not given)
inactive: [1] -0.487 | [2] -0.0764 | [3] -0.554 | [4] -0.531 | [5] -0.597
